According to PubChem BioAssay (NCATS):
Results filed as inconclusive are left out. The source made the active and inactive calls. Unless noted, calls follow the shape of the dose curve; as a rule, active = well fitted curve in the direction sought with a large enough effect; inconclusive = small, poorly fitted or top-dose-only effect, or another doubt; inactive = no such curve, though single readings can be large; an effect the other way counts as inactive or inconclusive.

Experiments:
[1] = Validation of Assay for Modulators of Lamin A Splicing (AID 1459; active = well fitted curve in the direction sought with a large enough effect in the signal ratio; the % refers to the signal ratio;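 also: cells exposed to compound for two days before reading; 0% is about no effect; ratio rise marks activators and ratio drop marks inhibitors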)
Summary of the method: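 Splicing correction is reported by an EGFP-containing lamin A minigene in stably transfected S3 HeLa cells, while DsRed2 controls for viability and nonspecific signal. Cells are exposed to compounds for 48 hrs before the GFP over RFP ratio is taken.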

[2] = qHTS Assay for Lipid Storage Modulators (AID 1519; calls by dose curve); conditions: Drosophila S3 cells, BODIPY lipid droplet/cell ratio, laser cytometry, cells loaded with oleic acid
Summary of the method: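 Cells seeded at 5,000 per well were treated with compounds over a concentration series and loaded with oleic acid (400 uM, as added). Lipid droplet fluorescence (488 nm excitation, 500-530 nm channel) was read by laser-scanning cytometry and normalized to 20 uM Triacsin C.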

[3] = biological target: DNA repair nuclease/redox regulator APEX1 (Homo sapiens) (UniProt P27695); assay: qHTS Validation Assay for Inhibitors of the Human Apurinic/apyrimidinic Endonuclease 1 (APE1) (AID 1705;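 also: TAMRA fluorescence gain over two minutes as APE1 cuts a quenched THF abasic duplex; % is scaled to controls: 0 for no effect and ±100 for the full control effect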)
Chain of DNA repair nuclease/redox regulator APEX1 (Homo sapiens) (P27695 whole entry, looked up): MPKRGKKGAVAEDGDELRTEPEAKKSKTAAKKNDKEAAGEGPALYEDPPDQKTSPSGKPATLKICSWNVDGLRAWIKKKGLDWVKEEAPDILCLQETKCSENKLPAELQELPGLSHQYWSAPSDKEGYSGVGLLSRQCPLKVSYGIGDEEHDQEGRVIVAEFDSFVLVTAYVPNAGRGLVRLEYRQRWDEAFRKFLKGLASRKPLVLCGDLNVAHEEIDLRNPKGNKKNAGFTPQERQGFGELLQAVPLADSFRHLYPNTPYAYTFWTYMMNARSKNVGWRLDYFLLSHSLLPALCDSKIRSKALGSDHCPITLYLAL
Summary of the method: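 Endonuclease activity of human APE1 is followed as dequenching when the enzyme incises a tetrahydrofuran abasic site in a short duplex labelled 5'-TAMRA/3'-BHQ-2 (50 nM final), after 15 min enzyme–compound preincubation at room temperature.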

[4] = biological target: Endonuclease 4 (Escherichia coli (strain K12)) (UniProt P0A6C1); assay: Counterscreen for APE1 Inhibitors: qHTS Validation Assay for Inhibitors of Endonuclease IV (AID 1708); also: % is scaled to controls: 0 for no effect and ±100 for the full control effect
Summary of the method: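 The reaction buffer contained 50 mM Tris-HCl pH 7.5, 50 mM NaCl, 2 mM MgCl2, 1 mM DTT and 0.01% Tween-20. Incision of a 50 nM fluorophore/quencher THF substrate by 2 nM enzyme was measured kinetically.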

[5] = qHTS for differential inhibitors of proliferation of Plasmodium falciparum line 7G8 (AID 1815);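 also: parasite growth measured after three days of incubation; plate controls were vehicle wells for no effect and reference inhibitor wells for full effect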
[6] = qHTS for differential inhibitors of proliferation of Plasmodium falciparum line GB4 (AID 1816); conditions: Potency: Plasmodium falciparum GB4 proliferation inhibition;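 also: parasite growth measured after 72 h incubation; 0% = vehicle DMSO and -100% = reference inhibitor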
[7] = qHTS for differential inhibitors of proliferation of Plasmodium falciparum line 3D7 (AID 1876);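 also: parasite growth measured after three days of culture; 0% = vehicle wells and -100% = reference inhibitor wells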
[8] = qHTS for differential inhibitors of proliferation of Plasmodium falciparum line D10 (AID 1877);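 also: parasites grown with compound for 72 h before DNA staining; plate controls were vehicle wells for no effect and reference inhibitor wells for full effect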
[9] = qHTS for differential inhibitors of proliferation of Plasmodium falciparum line Dd2 (AID 1882); conditions: Potency: Plasmodium falciparum Dd2 proliferation inhibition;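 also: compound exposure of 72 h on infected erythrocytes; plate controls were DMSO vehicle for no effect and 0.29 µM artemisinin for full effect; nearly all actives have a fitted effect of over 65% in size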
Summary of the method: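 RBC culture, 0.3% parasitemia / 2.5% Hct final; cpd added by pin tool in DMSO; 72 h, 37 C, 5% CO2; lysis buffer + SYBR Green I, o/n RT dark; FI 485/535; norm. to artemisinin 0.29 uM and DMSO.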

[10] = qHTS for differential inhibitors of proliferation of Plasmodium falciparum line W2 (AID 1883); conditions: Potency: Plasmodium falciparum W2 proliferation inhibition;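 also: parasites grown with compound for 72 h before lysis and staining; 0% = vehicle wells and -100% = control inhibitor wells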
[11] = qHTS for differential inhibitors of proliferation of Plasmodium falciparum line HB3 (AID 1886); conditions: Potency: Plasmodium falciparum HB3 proliferation inhibition;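 also: parasites grown with compound for 72 h before SYBR Green readout; plate controls were vehicle for no effect and reference inhibitor for full effect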
[12] = qHTS Assay for Modulators of Human Peripheral Myelin Protein 22 (PMP22) Expression/Activity (AID 1967; active = well fitted curve in the direction sought with a large enough effect in the signal ratio; the % refers to the signal ratio;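 also: 0% = untreated cells and 100% end not stated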)
Summary of the method: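 Quantitative HTS in a mouse Schwann cell line expressing dual click beetle luciferases: Pmp22 promoter (green) and control EF-alpha promoter (red). After 24h treatment, corrected green/red signal ratio gave %Activity relative to untreated cells.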

[13] = biological target: Ferritin light chain (Equus caballus) (UniProt P02791); assay: qHTS Validation Assay for Identification of Novel General Anesthetics (AID 2323); also: % is scaled to controls: 0 for no effect and ±100 for the full control effect
Chain of Ferritin light chain (Equus caballus) (P02791 2-175 limits assumed): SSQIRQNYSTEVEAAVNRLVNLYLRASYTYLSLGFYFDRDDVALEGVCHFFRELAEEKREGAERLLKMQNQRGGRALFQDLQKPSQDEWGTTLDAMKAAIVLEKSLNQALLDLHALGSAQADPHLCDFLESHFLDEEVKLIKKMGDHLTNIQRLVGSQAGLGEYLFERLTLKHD
Summary of the method: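 Apoferritin from horse spleen (10 uM) was mixed with 1-aminoanthracene at 50% saturation in PBS, then compounds were added. After 10 min at room temperature, fluorescence was read (ex 380 nm, em 535 nm) and normalized to free-probe and complex controls.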

[14] = biological target: ATP-dependent DNA helicase Q1 (Homo sapiens) (UniProt P46063); assay: qHTS Validation Assay for Inhibitors of RecQ-Like Dna Helicase 1 (RECQ1) (AID 2353);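 also: plate controls were DMSO vehicle for no effect and enzyme-free control for full effect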
Summary of the method: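 RECQ1T1 50 nM; forked duplex (20 bp + 30-nt ss tails) 200 nM, ATP 2 mM final; pH 8.0, 2 mM MgCl2, 2.5 ug/ml poly(dI-dC); 15 min compound preincubation; discontinuous kinetic read over 2 h at RT.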

[15] = biological target: RecQ-like DNA helicase BLM (Homo sapiens) (UniProt P54132); assay: qHTS Validation Assay for Inhibitors of Bloom's syndrome helicase (BLM) (AID 2364);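 also: plate controls were DMSO vehicle for no effect and enzyme-free control for full effect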
Summary of the method: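 Forked 20-bp duplex substrate (200 nM, TAMRA/BHQ-2) plus 2 mM ATP added after 15 min compound preincubation with 50 nM enzyme, pH 8.0, poly(dI-dC) 2.5 ug/ml. Strand separation followed by fluorescence (525/598 nm) over 2 h, normalized to enzyme-free and DMSO controls.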

[16] = Validation screen for small molecules that induce DNA re-replication in MCF 10A normal breast cells (AID 463097); also: 0% is about no effect; nearly all actives have a fitted effect of over 60% in size
Summary of the method: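 DNA re-replication was detected as a rise in nuclei with elevated Hoechst fluorescence after a 48 hr compound exposure of MCF 10A cells at 37 C.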

[17] = Quantitative high throughput screen for delayed death inhibitors of the malarial parasite plastid, 48 hour incubation (AID 488752); also: % is scaled to controls: 0 for no effect and ±100 for the full control effect; nearly all actives have a fitted effect of over 65% in size
Summary of the method: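 Luciferase-expressing P. falciparum in RBCs, 2% Hct, 0.1% parasitemia final; RPMI 1640 + 0.5% Albumax; 48 h, 37 C, 5% CO2; luminescence readout, signal drop = growth inhibition.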

[18] = biological target: M-phase phosphoprotein 8 (Homo sapiens) (UniProt Q99549); assay: qHTS Validation Assay for Inhibitors for MPP8 Chromodomain Interactions with Methylated Histone Tails (AID 488949);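 also: AlphaScreen signal from MPP8 chromodomain bound to biotinylated H3K9me3 peptide; top concentration of the series differs between compounds; % is scaled to controls: 0 for no effect and ±100 for the full control effect; nearly all actives have a fitted effect of over 55% in size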
Chain of M-phase phosphoprotein 8 (Homo sapiens) (Q99549 whole entry, looked up): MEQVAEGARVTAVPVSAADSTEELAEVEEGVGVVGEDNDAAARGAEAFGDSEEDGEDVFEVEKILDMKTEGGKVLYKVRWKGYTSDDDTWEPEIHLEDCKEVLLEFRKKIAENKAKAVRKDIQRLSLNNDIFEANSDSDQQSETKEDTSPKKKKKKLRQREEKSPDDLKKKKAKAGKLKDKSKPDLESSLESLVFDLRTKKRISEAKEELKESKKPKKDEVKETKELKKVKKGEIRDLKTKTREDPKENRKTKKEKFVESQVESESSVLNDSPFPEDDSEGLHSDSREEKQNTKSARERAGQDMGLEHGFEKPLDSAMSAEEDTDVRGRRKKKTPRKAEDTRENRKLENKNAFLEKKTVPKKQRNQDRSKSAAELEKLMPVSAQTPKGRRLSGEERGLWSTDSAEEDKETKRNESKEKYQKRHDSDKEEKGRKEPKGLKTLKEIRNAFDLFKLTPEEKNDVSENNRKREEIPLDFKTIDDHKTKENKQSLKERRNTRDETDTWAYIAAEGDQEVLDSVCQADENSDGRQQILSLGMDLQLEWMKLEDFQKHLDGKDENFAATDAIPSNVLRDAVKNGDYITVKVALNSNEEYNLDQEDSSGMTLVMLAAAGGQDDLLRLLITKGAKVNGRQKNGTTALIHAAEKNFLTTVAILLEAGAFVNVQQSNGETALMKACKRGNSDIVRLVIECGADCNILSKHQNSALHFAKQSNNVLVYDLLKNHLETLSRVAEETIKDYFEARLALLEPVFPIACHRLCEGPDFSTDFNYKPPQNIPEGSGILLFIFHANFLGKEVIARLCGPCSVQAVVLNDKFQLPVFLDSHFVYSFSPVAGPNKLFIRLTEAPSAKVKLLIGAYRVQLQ
Summary of the method: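 Disruption of the preformed MPP8–trimethyl-H3K9 peptide complex (both 50 nM, 30 min, RT) is measured after 30 min compound exposure, using AlphaScreen proximity beads; aurintricarboxylic acid titration serves as plate control.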

[19] = biological target: Transient receptor potential cation channel subfamily V member 1 (Homo sapiens) (UniProt Q8NER1); assay: HTS Assay for Compounds that Act as Enhancers of the Vanilloid Receptor 1 (AID 488979); also: 0% is about no effect
Chain of Transient receptor potential cation channel subfamily V member 1 (Homo sapiens) (Q8NER1 whole entry, looked up): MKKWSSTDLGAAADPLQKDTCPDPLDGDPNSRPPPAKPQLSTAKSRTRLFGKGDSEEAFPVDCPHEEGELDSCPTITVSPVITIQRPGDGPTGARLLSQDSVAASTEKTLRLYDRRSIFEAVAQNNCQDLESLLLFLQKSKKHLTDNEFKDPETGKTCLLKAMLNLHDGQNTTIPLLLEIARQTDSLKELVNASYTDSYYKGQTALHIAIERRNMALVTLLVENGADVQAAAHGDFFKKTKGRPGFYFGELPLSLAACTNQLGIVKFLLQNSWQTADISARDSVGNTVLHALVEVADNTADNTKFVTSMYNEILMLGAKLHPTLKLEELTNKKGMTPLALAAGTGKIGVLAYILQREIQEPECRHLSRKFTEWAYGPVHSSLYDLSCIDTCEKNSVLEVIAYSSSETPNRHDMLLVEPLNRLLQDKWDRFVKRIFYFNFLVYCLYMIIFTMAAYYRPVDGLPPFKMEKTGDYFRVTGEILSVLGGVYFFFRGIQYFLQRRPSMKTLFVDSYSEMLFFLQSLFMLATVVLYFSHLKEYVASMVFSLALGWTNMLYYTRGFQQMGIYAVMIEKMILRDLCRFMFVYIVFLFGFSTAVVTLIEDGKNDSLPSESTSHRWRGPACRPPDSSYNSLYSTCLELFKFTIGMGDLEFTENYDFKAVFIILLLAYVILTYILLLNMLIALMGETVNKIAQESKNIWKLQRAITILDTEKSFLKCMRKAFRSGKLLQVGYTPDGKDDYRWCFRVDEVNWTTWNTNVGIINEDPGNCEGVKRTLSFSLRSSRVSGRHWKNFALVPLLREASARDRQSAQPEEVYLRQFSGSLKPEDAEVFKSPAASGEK
Summary of the method: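 Calcium influx kinetics via Fluo-8 (480/520 nm) in TRPV1-expressing cells, 2000/well cultured overnight at 35.5C. Compound-alone read 3 min (agonist phase), followed by EC20 capsaicin challenge for 2 min (enhancer phase).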

[20] = biological target: Thyrotropin receptor (Homo sapiens) (UniProt P16473); assay: qHTS Assay for Antagonists of the Thyroid Stimulating Hormone Receptor (AID 488980); also: 0% is about no effect
Chain of Thyrotropin receptor (Homo sapiens) (P16473 whole entry, looked up): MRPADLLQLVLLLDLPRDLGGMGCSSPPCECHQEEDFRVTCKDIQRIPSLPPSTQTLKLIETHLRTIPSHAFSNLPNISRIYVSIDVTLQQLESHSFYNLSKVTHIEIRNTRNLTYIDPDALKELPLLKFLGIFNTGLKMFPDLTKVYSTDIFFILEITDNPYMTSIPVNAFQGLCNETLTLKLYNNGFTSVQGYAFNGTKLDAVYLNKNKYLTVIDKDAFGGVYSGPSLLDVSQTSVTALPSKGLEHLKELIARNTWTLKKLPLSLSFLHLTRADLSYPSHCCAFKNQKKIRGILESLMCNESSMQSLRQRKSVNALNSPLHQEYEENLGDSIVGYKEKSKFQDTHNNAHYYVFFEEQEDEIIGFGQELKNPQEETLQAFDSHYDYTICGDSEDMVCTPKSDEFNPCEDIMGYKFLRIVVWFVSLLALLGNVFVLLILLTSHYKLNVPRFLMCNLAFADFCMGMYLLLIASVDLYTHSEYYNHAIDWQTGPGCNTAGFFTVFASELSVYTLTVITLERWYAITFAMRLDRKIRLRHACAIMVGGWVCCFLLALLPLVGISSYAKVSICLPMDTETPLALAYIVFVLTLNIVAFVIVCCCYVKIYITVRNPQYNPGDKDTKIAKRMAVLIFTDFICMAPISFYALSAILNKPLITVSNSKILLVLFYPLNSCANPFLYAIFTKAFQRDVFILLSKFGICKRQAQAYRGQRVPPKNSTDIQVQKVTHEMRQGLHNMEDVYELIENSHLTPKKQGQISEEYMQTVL
Summary of the method: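 Cells expressing human TSHR (HEK293) are dispensed in HBSS/HEPES containing 70 uM RO 20-1724, compound is added, then TSH at EC80 (4 nM final). Antibody in lysis buffer follows, 30 minutes at room temperature before HTRF detection.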

[21] = biological target: Thyrotropin-releasing hormone receptor (Homo sapiens) (UniProt P34981); assay: qHTS for Small Molecule Agonists and Allosteric Enhancers of Human TRH Receptor: Validation Screen for Agonists (AID 493127;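 active = calcium activation more than 3 SD above the typical response in the agonist read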;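 also: intracellular calcium rise by fluo-8 fluorescence before TRH EC20 addition; 0% is about no effect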); conditions: TRH receptor agonist cell assay; at 2 µM; stronger effect = higher value
Chain of Thyrotropin-releasing hormone receptor (Homo sapiens) (P34981 whole entry, looked up): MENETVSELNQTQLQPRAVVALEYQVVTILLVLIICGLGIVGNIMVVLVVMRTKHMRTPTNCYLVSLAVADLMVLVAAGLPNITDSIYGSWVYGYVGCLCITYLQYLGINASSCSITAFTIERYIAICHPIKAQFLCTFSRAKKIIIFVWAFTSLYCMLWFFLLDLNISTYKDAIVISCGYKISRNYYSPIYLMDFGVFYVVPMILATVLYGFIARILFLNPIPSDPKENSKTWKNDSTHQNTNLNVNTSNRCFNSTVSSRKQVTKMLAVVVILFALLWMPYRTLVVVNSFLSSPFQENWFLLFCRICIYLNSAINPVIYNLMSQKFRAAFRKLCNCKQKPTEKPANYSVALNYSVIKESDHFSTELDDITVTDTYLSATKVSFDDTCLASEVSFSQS
Summary of the method: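 Read-out: intracellular calcium release measured kinetically by FDSS (fluo-8, ex 480/em 530 nm), 1 reading/s after a 10-cycle baseline. TRHR cells, 2000/well, cultured 18 h at 33.5C, dye-loaded at room temp. Compound-evoked positive calcium signal flags agonists.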

[22] = biological target: Galactokinase (Homo sapiens) (UniProt P51570); assay: qHTS Validation Assay for Inhibitors of Human Galactokinase (GALK) (AID 493189); also: 0% is about no effect
Chain of Galactokinase (Homo sapiens) (P51570 whole entry, looked up): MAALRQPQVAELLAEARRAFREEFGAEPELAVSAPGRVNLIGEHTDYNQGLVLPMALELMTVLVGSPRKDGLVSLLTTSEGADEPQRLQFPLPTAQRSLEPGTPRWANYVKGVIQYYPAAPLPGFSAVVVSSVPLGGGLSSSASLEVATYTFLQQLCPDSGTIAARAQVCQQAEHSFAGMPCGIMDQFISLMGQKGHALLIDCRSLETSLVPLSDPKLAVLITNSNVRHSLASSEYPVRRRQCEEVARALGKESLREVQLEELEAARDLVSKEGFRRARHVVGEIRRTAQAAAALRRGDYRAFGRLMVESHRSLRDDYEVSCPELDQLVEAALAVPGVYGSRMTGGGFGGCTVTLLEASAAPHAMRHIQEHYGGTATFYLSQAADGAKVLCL
Summary of the method: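 Compounds were pin-transferred into ATP buffer, then GALK-galactose mix was added (final 5 nM enzyme, 100 uM galactose, 35 uM ATP). After 1 h at room temperature, remaining ATP was measured luminescently.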

[23] = Validation screen for small molecules that induce DNA re-replication in SW480 colon adenocarcinoma cells (AID 504364); also: 0% is about no effect
Summary of the method: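 Read-out: total Hoechst intensity of nuclei by fluorescence scanning imager; hits raise the fraction of nuclei with elevated DNA content. Cells received compound for 48 hr at 37 C before a 40 min stain.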

[24] = biological target: Voltage-gated inwardly rectifying potassium channel KCNH2 (Homo sapiens) (UniProt Q12809); assay: qHTS Assay for Small Molecule Inhibitors of the Human hERG Channel Activity (AID 588834);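 also: U2OS cells transduced with hERG by BacMam; top concentration of the series differs between compounds; % is scaled to controls: 0 for no effect and ±100 for the full control effect; lower thallium flux fluorescence means stronger hERG block; nearly all actives have a fitted effect of over 50% in size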
Chain of Voltage-gated inwardly rectifying potassium channel KCNH2 (Homo sapiens) (Q12809 whole entry, looked up): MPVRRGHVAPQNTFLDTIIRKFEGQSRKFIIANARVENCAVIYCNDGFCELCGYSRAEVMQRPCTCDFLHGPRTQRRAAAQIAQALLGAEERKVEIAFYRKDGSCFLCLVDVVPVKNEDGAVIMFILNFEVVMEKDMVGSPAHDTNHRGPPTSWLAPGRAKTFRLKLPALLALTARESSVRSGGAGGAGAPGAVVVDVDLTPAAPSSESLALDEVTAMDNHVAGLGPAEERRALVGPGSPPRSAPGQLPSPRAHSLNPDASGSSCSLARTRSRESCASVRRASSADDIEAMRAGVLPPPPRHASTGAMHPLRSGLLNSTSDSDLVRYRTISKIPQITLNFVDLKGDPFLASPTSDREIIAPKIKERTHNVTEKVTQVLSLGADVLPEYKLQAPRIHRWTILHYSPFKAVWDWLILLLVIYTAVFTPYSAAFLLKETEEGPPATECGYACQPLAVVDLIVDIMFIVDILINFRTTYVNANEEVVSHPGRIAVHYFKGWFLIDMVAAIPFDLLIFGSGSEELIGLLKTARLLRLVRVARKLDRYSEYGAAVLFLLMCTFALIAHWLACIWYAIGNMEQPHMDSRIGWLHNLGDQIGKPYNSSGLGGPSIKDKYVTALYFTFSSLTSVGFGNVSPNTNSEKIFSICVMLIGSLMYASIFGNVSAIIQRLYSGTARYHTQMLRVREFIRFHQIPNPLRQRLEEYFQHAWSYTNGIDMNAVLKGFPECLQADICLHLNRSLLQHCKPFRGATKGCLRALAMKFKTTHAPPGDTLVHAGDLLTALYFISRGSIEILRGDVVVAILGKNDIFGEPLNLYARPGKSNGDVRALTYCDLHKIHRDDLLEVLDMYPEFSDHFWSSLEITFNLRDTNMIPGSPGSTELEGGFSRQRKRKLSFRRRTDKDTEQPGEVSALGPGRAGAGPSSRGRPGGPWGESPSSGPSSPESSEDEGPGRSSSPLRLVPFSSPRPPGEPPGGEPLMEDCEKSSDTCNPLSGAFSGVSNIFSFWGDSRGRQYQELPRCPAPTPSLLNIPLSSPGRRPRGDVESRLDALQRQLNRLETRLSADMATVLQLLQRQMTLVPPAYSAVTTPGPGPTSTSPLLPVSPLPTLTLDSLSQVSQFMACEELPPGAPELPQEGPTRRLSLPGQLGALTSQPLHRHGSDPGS
Summary of the method: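 Cells were infected with hERG-BacMam virus for 4 hrs at room temperature, grown overnight, then seeded at 2000/well. After dye loading and roughly 10 min compound treatment, thallium influx was triggered and fluorescence recorded.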

[25] = test system: Zika virus NS2B-NS3 protease; assay: Primary screen GU AMC qHTS for Zika virus inhibitors (AID 1347154);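 also: 0% = no-inhibitor control and -100% = no-enzyme control; nearly all actives have a fitted effect of over 70% in size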
Summary of the method: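 Fluorogenic AMC-substrate cleavage by noncovalent NS2B-NS3 protease complex (25 nM, pH 8.0 Tris buffer with Tween 20) followed for 15 minutes at room temperature (~20% conversion). Percent inhibition from ex340/em450 signal change, fitted by 4-parameter Hill equation.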

[26] = Primary qHTS for small molecule stabilizers of the endoplasmic reticulum resident proteome: Secreted ER Calcium Modulated Protein (SERCaMP) assay (AID 1508630); also: % is scaled to controls: 0 for no effect and ±100 for the full control effect
Summary of the method: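 The SH-SY5Y reporter protocol was run at 3 concentrations up to 38.3 uM (primary) or 11 concentrations (follow-up): 16 h compound, 100 nM thapsigargin for 4 h, then extracellular luciferase luminescence.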

[27] = Counterscreen qHTS for small molecule stabilizers of the endoplasmic reticulum resident proteome: GLuc-NoTag assay (AID 1508627);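 also: SH-SY5Y cells given compound then 100 nM thapsigargin to empty ER calcium; 0% = thapsigargin alone and -100% = DMSO vehicle control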
Summary of the method: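 Counterscreen line: SH-SY5Y-GLuc-NoTag cells, treated with compound 19 hr before a 4 hr, 100 nM thapsigargin calcium depletion. Secreted Gaussia luciferase in the medium was measured by luminescence after coelenterazine was added (0.07x final), with cells unlysed.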

[28] = Confirmatory qHTS for small molecule stabilizers of the endoplasmic reticulum resident proteome: Secreted ER Calcium Modulated Protein (SERCaMP) assay (AID 1508628); also: % is scaled to controls: 0 for no effect and ±100 for the full control effect; nearly all actives have a fitted effect of over 40% in size
Summary of the method: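 GLuc-SERCaMP-expressing SH-SY5Y cells, pretreated 16 h with compound, are challenged with thapsigargin to empty ER calcium stores; after 4 h, coelenterazine is added directly to the medium and luminescence is imaged.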

[29] = Cell Viability qHTS for small molecule stabilizers of the endoplasmic reticulum resident proteome (AID 1508629); conditions: cell viability counter-screen, 100 nM thapsigargin for final 4 h

NC(CCC(=O)NCS(=O)(=O)O)C(=O)O (centres undefined)
45.8%: max response ([2]; measured here: cell count channel max response)
46.4%: max response ([2]; measured here: lipid channel max response)
inactive: outcome [1] | activity change, negative = inhibition ([2]; at 57.5 µM (top of the series)) 1.69% | Potency [3] | Potency [4] | Potency [5] | Potency [6] | Potency [7] | Potency [8] | Potency [9] | Potency [10] | Potency [11] | outcome [12] | outcome [13] | Potency [14] | Potency [15] | Potency [16] | Potency [17] | Potency [18] | outcome [19] | outcome [20] | activation [21] 1.56% | outcome [22] | outcome [23] | Potency [24] | Potency [25] | Potency [26]

c1ncc(CCCC2CCNCC2)[nH]1
inactive: Potency [25] | Potency [27]

O=C(O)C1NCCN(C(=O)c2ccc3c(ccc4ccccc43)c2)C1C(=O)O (centres undefined)
inactive: Potency [25] | Potency [27] | Potency [28] | max response [29] 28.7%
